Results published in article PMC4102417.

These compounds were tested on murine 3T3 fibroblasts (assay: primary screen, percent viability or growth; higher = less effect of the substance).
Protocol: Similarly, for measuring the cytotoxicity concentration (CC50) for 3T3 fibroblast cells, cultures were incubated with drugs for 72 hours and developed using Alamar Blue (Alamar Biosciences Inc, Sacramento, CA) as previously described.
In the case of CCCCCCc1ccc(O)cc1O.Nc1c2ccccc2nc2ccccc12, the “Mammalian (3T3) cell % growth at 10 uM” value is reported as 53.7%. In the case of Nc1nc(N)c2nc(-c3ccccc3)c(N)nc2n1, the “Mammalian (3T3) cell % growth at 10 uM” value is reported as 72.7%. With COc1cc2nc(N3CCN(C(=O)c4ccco4)CC3)nc(N)c2cc1OC.Cl the “Mammalian (3T3) cell % growth at 10 uM” value was 70.7%. In the case of COC(=O)C1(C)CCCC2(C)c3ccc(O)c(C(C)C)c3CCC12 (stereo not shown), the “Mammalian (3T3) cell % growth at 10 uM” value is reported as 38.5%. For CC[C@@]1([C@@H]2O[C@@H]([C@H]3O[C@@](O)(CO)[C@H](C)C[C@@H]3C)C[C@@H]2C)CC[C@H]([C@]2(C)CC[C@]3(C[C@H](O)[C@@H](C)[C@@H]([C@@H](C)[C@@H](OC)[C@H](C)C(=O)O)O3)O2)O1, the “Mammalian (3T3) cell % growth at 10 uM” value was 41.3%. In the case of COc1c2c(cc3occ(-c4ccc5c(c4)OCO5)c(=O)c13)OC(C)(C)C=C2, the “Mammalian (3T3) cell % growth at 10 uM” value is reported as 68.2%. With COC(=O)CC[C@@H](C)[C@H]1CC[C@H]2[C@@H]3CC[C@@H]4C[C@H](O)CC[C@]4(C)[C@H]3C[C@H](O)[C@]12C the “Mammalian (3T3) cell % growth at 10 uM” value was 100%. In the case of C1CCC(C(CC2CCCCN2)C2CCCCC2)CC1.O=C(O)/C=C\C(=O)O (stereo not shown), the “Mammalian (3T3) cell % growth at 10 uM” value is reported as -0.2%. C=CC(C1=CC(=O)C=CC1=O)c1ccccc1 (stereo not shown) was tested, and the “Mammalian (3T3) cell % growth at 10 uM” value was 97.5%. CN1CCc2c(c3ccccc3n2Cc2ccccc2)C1.O=S(=O)(O)c1cccc2c(S(=O)(=O)O)cccc12 was tested, and the “Mammalian (3T3) cell % growth at 10 uM” value was 100%. Oc1ccc(O)cc1 was tested, and the “Mammalian (3T3) cell % growth at 10 uM” value was 93.9%. With CC(C1OC(C)(C)C(O)C1O)C1CCC2(C)C3=CCC4C(C)(C)C(=O)CCC4(C)C3CCC12C (stereo not shown) the “Mammalian (3T3) cell % growth at 10 uM” value was 92.7%. CC(=O)OC1CC2C(C)(C)C(=O)C3OC3C2(C)C2CCC3(C)C(c4ccoc4)OC(=O)C4OC43C12C (stereo not shown) was tested, and the “Mammalian (3T3) cell % growth at 10 uM” value was 73.4%.
